The record followed here is the supplement of paper PMC9925115.

The structures appear in SMILES notation. Counter-ions that a name gives are not always drawn.

In this experiment the test system is FLX1 + dox-induced PRKAR1A G325D. The experiment can be described thus: difference in log2 fold change of viability vs plate median (dox-induced PRKAR1A G325D minus uninduced); higher = compound less effective when PKA is inhibited. The following applies: concentration: not stated (2 or 5 uM); 5 days. How it is done: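 For each plate a log2 fold change vs the plate median was derived, and the values without dox were subtracted from those with dox, averaged over three biological replicates.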
Turning to `Cc1csc(-c2nnc(Nc3ccc(Oc4ncccc4-c4ccnc(N)n4)cc3)c3ccccc23)c1`, the “difference in log2 fold change of viability” value (from here on “difference in log2 fold change”) is 0.188. The figure for `Oc1cccc(-c2nc(N3CCOCC3)c3oc4ncccc4c3n2)c1` is 0.496; for `Nc1nc(N)c2nc(-c3cccc(O)c3)c(-c3cccc(O)c3)nc2n1` it is 0.117. On to `Cn1cnc2c(F)c(Nc3ccc(Br)cc3Cl)c(C(=O)NOCCO)cc21` [Selumetinib (AZD6244)], for which the “difference in log2 fold change” value is -1.05. For the compound `Cc1ccc(S(=O)(=O)/C=C/C#N)cc1`, the “difference in log2 fold change” value is -0.118. As to `N#CCNC(=O)c1ccc(-c2ccnc(Nc3ccc(N4CCOCC4)cc3)n2)cc1` [Momelotinib (CYT387)], the “difference in log2 fold change” value worked out at 0.708.

In the case of `Clc1ccc(C2(c3ccc(-c4cn[nH]c4)cc3)CCNCC2)cc1`, the “difference in log2 fold change” value amounted to 0.734. In the case of `CS(=O)(=O)c1cccc(CNc2nc(Nc3ccc4c(c3)CCC(=O)N4)ncc2C(F)(F)F)c1`, the “difference in log2 fold change” value was -0.0481.

For `COc1cc(Nc2ncc(F)c(Nc3ccc4c(n3)NC(=O)C(C)(C)O4)n2)cc(OC)c1OC`, the “difference in log2 fold change” value is -0.353. Regarding `CCOc1cc2ncc(C#N)c(Nc3ccc(F)c(Cl)c3)c2cc1NC(=O)/C=C/CN(C)C` [Pelitinib (EKB-569)], the “difference in log2 fold change” value was 0.0327. With `COc1ccc2c(Oc3ccc(NC(=O)c4c(C)n(CC(C)(C)O)n(-c5ccccc5)c4=O)nc3)ccnc2c1`, the “difference in log2 fold change” value is 0.00712. Turning to `N=C(N)NC(=N)NCCc1ccccc1` [Phenformin HCl], the “difference in log2 fold change” value was -0.0569. As for `Cc1[nH]c(/C=C2\C(=O)Nc3ccc(S(=O)(=O)Cc4c(Cl)cccc4Cl)cc32)c(C)c1C(=O)N1CCC[C@@H]1CN1CCCC1`, the “difference in log2 fold change” value was -0.266. Take `CNc1nc(-c2ccc3c(N)n[nH]c3c2)cc(N2C[C@@H](C(=O)NC3CCCCC3)CC[C@H]2C)n1`: the “difference in log2 fold change” value was found to be 0.221. With `CC(=O)Nc1cccc(-n2c(=O)n(C3CC3)c(=O)c3c(Nc4ccc(I)cc4F)n(C)c(=O)c(C)c32)c1`, the “difference in log2 fold change” value is -0.368. The figure for `Nc1cc(C(F)(F)F)c(-c2cc(N3CCOCC3)nc(N3CCOCC3)n2)cn1` [Buparlisib (BKM120, NVP-BKM120)] is 0.841; for `OCCn1cc(-c2cnc3nnn(Cc4ccc5ncccc5c4)c3n2)cn1` it is -0.172.

For `Nc1nccc(Oc2ccc(NC(=O)c3c[nH]cc(-c4ccc(F)cc4)c3=O)cc2F)c1Cl`, the “difference in log2 fold change” value is -0.00105. As to `CS(=O)(=O)CCNCc1ccc(-c2ccc3ncnc(Nc4ccc(OCc5cccc(F)c5)c(Cl)c4)c3c2)o1`, the “difference in log2 fold change” value came out at 0.519. Take `COc1c(C)c(C(=O)c2ccc(N)c(C(=O)O)c2)n2ccccc12`: the “difference in log2 fold change” value was 0.093. As to `C#Cc1cccc(Nc2ncnc3cc4c(cc23)OCCOCCOCCO4)c1` [Icotinib], the “difference in log2 fold change” value is -0.163. For `CO[C@H]1C[C@@H]2CC[C@@H](C)[C@@](O)(O2)C(=O)C(=O)N2CCCC[C@H]2C(=O)O[C@H]([C@H](C)C[C@@H]2CC[C@H](n3cnnn3)[C@H](OC)C2)CC(=O)[C@H](C)/C=C(\C)[C@@H](O)[C@@H](OC)C(=O)[C@H](C)C[C@H](C)/C=C/C=C/C=C/1C` [Zotarolimus(ABT-578)], the “difference in log2 fold change” value amounted to 0.358. The figure for `CCS(=O)(=O)c1cccc(-c2cc(C(=O)NC3CCN(C)CC3)c(C)c3[nH]c4ncc(C)cc4c23)c1` is -0.102; for `O=c1ncn2nc(Sc3ccc(F)cc3F)ccc2c1-c1c(Cl)cccc1Cl` it is 2.06. For `CN(C[C@@H]1COCCO1)S(=O)(=O)Nc1ccc2ccc3ncc(-c4cnn(C)c4)cc3c(=O)c2c1`, the “difference in log2 fold change” value was -0.247. With `CNC(=O)CN1CCC(Oc2cc3c(Nc4cccc(Cl)c4F)ncnc3cc2OC)CC1` [Sapitinib (AZD8931)], the “difference in log2 fold change” value is -0.745. For `CC(C)CCN1c2nc(Nc3cc(F)c(O)c(F)c3)ncc2N(C)C(=O)C1C` (stereo not given), the “difference in log2 fold change” value is -0.074.

For the compound `Cn1cnc2c(F)c(Nc3ccc(Br)cc3F)c(C(=O)NOCCO)cc21`, the “difference in log2 fold change” value was -1.09.

With `Cc1cc(Nc2cc(CN3CCOCC3)c3nc(C)c(Cc4ccc(Cl)cc4F)n3n2)n[nH]1`, the “difference in log2 fold change” value was -1.14. `C=CC(=O)Nc1cccc(Nc2nc(Nc3ccc(OCCOC)cc3)ncc2F)c1`: the “difference in log2 fold change” value is -0.726.

As for `N#Cc1c(O)c2c(-c3ccc(-c4ccccc4O)cc3)csc2[nH]c1=O`, the “difference in log2 fold change” value was determined as 0.134.

`CC[C@@H]1C(=O)N(C)c2cnc(Nc3ccc(C(=O)N[C@H]4CC[C@H](N5CCN(CC6CC6)CC5)CC4)cc3OC)nc2N1C(C)C` [Volasertib (BI 6727)]: the “difference in log2 fold change” value was -0.0557.

On to `Cn1cc(C2=C(c3ccc(Cl)cc3Cl)C(=O)NC2=O)c2ccccc21`, for which the “difference in log2 fold change” value was determined as 0.189. For `CC1=C(C(=O)Nc2cc3cn[nH]c3cc2F)C(c2ccc(C(F)(F)F)cc2)CC(=O)N1` (stereo not given) the value was 0.418. `N[C@@H]1CCCN(c2c(/C=C3\SC(=O)NC3=O)cccc2-c2ccccc2)C1`: the “difference in log2 fold change” value was 0.132. With `C[C@@H]1CN(CC(=O)Nc2ccc3c(c2)Cc2cccc(-c4cc(=O)cc(N5CCOCC5)o4)c2S3)C[C@H](C)O1`, the “difference in log2 fold change” value was -0.0572. As for `O=C1NC(=O)C(=Cc2ccc(-c3ccc(F)cc3)o2)S1` (stereo in doubt), the “difference in log2 fold change” value is -0.0657. With `N#Cc1ccc2[nH]c(O)c(-c3ccc(CN4CCOCC4)cn3)c2c1`, the “difference in log2 fold change” value is 0.199. Consider `O=C(Cc1ccc(-c2ccc(OCCN3CCOCC3)cc2)cn1)NCc1ccccc1`, for which the “difference in log2 fold change” value was 0.213. In the case of `CNc1nc(Nc2cn(C(C)(C)C#N)nc2C)ncc1C(F)(F)F`, the “difference in log2 fold change” value was 0.145.
